# Laboratory results from the supplement of paper PMC10849652.
# About 7,900 targets were measured; listed, in parts, are those with a hit and a random draw of the rest. About 0.6% of all pairs of compound and target were hits. A number with no mark means an inactive call.
# Assays:
# Experiment in all cases: log2 fold change, soluble protein after heating vs DMSO (PISA); higher = thermal stabilisation; K562 cells, 10 uM, 30 min; active = over 0.2 and 3.5 SD of the protein, either way, in both replicates (recomputed)
# [1] = compound: C#Cc1cccc(Nc2ncnc3cc(OCCOC)c(OCCOC)cc23)c1 [erlotinib]
# Method in brief: (§1)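 K562 cells (2×10^6 cells/mL) were treated with 10 μM compound for 30 min, and aliquots were heated for 3 min over 48°C-58°C. Pooled aliquots were extracted in PBS with 0.5% NP-40 at 4°C, and the supernatant after 21,000xg for 90 min was measured by TMTpro 16plex LC-MS/MS with channel sums equalised. Reported thermal stability, relative to control samples and from duplicates, is a log2 fold change.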
# [2] = compound: C/C(=N\NC(=O)C1=CC(=CC=C1)S(=O)(=O)N2CCOCC2)/C3=C(C=CC(=C3)Cl)O
# Method in brief: as §1
# [3] = compound: C1=CC(=C(C=C1Cl)C2=NC3=NC=CN=C3C(=N2)NC4=CC=NC=C4)F
# Method in brief: as §1
# [4] = compound: C1=CC(=CC=C1C2=NC3=C(N2)C=C(C=C3)C(=O)N)OC4=CC=C(C=C4)Cl
# Method in brief: as §1
# [5] = compound: C1=CC2=C(C=CC(=C2)/C=C\3/C(=O)NC(=NCC4=CC=CS4)S3)N=C1
# Method in brief: as §1
# [6] = compound: C1=CC2=NC=CN=C2C=C1/C=C/3\C(=O)NC(=O)S3
# Method in brief: as §1
# [7] = compound: C1=CC=C(C=C1)C2=NC(=C(N2)C3=CC=NC=C3)C4=CC(=C(C=C4)Cl)O
# Method in brief: as §1
# [8] = compound: C1=CC=C2C(=C1)C3=NNC4=CC=CC(=C43)C2=O
# Method in brief: as §1
# [9] = compound: C1CCN(C1)C(=O)NC2=CC=CC(=C2)NC3=NC=C(C(=N3)NCCC4=CN=CN4)Br
# Method in brief: as §1
# [10] = compound: C1CN(CCC1(CC2=CC=C(C=C2)Cl)N)C3=NC=NC4=C3C=CN4
# Method in brief: as §1
# UniProt Q16512, sequence (Q16512 whole entry, looked up): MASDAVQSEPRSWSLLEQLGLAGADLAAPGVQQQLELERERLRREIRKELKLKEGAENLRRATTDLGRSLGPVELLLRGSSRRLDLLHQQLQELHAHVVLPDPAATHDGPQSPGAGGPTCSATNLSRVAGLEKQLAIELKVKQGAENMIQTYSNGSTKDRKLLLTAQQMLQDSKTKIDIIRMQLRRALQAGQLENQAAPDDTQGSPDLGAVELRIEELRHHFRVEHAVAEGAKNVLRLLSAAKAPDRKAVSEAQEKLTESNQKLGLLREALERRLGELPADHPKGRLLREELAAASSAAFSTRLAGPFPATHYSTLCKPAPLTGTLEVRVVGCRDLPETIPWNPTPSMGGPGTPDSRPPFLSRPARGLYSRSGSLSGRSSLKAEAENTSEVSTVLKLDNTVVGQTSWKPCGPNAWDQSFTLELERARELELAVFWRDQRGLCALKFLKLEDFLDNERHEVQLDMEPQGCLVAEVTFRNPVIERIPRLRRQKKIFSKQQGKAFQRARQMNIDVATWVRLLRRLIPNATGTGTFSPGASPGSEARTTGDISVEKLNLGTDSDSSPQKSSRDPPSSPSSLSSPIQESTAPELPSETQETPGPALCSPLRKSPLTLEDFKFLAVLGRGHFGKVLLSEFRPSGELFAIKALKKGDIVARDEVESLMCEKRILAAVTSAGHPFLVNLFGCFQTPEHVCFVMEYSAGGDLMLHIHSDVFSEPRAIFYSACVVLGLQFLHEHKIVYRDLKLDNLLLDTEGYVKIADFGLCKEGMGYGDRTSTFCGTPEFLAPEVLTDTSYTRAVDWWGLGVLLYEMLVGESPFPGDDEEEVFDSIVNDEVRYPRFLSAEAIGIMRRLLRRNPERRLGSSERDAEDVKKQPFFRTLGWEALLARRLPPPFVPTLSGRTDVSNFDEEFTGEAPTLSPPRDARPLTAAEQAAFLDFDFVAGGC
# UniProt P11216, sequence (P11216 whole entry, looked up): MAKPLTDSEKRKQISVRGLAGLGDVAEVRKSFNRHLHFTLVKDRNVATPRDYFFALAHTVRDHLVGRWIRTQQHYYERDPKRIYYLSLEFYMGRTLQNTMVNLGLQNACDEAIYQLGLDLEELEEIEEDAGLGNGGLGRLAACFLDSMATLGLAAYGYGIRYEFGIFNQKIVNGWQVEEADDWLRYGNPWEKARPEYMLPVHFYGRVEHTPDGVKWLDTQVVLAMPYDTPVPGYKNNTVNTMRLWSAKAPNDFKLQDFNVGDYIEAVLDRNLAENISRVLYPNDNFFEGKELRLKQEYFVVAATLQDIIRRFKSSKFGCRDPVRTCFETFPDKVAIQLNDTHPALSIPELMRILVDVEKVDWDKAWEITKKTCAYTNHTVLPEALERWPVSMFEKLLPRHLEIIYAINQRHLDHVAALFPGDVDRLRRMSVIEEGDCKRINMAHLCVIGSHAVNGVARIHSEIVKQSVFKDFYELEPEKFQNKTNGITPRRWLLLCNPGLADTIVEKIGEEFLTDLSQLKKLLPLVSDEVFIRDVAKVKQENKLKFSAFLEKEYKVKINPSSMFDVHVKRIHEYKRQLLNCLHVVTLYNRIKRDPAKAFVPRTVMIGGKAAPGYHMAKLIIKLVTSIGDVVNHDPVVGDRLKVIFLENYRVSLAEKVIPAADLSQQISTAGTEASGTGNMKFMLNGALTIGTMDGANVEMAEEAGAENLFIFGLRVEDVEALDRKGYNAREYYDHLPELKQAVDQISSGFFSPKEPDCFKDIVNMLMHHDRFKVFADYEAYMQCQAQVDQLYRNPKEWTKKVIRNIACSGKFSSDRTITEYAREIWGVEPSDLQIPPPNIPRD
# UniProt Q8N5Y8, sequence (Q8N5Y8 whole entry, looked up): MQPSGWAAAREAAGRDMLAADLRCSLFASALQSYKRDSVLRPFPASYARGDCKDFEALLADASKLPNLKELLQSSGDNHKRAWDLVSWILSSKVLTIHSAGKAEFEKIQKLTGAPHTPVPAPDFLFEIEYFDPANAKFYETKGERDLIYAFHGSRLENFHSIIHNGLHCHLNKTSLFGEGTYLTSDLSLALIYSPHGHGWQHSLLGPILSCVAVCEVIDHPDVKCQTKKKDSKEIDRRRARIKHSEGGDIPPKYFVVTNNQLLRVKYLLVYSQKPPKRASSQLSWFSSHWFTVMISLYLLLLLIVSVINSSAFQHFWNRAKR
# UniProt Q9BZL6, sequence (Q9BZL6 whole entry, looked up): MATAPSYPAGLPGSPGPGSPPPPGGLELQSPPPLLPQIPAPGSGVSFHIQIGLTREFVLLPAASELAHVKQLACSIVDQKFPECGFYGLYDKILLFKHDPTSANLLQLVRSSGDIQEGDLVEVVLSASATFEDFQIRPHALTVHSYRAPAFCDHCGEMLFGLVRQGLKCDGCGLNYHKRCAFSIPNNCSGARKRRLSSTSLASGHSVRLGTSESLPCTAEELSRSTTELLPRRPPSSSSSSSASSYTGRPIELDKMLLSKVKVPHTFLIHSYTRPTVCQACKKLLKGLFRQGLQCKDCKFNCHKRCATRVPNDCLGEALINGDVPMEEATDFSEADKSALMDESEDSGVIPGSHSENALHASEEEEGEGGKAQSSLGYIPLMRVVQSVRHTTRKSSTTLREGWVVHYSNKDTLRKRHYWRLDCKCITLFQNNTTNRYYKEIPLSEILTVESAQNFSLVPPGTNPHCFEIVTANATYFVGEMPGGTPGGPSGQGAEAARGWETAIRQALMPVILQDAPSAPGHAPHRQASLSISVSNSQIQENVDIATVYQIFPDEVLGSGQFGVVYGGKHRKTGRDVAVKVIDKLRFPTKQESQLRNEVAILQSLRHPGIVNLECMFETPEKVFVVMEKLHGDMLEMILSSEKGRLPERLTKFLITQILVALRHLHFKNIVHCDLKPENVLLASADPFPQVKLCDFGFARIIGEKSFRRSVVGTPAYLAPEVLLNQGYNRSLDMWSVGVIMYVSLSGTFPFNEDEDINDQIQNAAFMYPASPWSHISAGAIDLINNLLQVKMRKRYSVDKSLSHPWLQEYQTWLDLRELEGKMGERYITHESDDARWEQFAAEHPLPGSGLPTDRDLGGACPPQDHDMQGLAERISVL
# UniProt O60256, sequence (O60256 whole entry, looked up): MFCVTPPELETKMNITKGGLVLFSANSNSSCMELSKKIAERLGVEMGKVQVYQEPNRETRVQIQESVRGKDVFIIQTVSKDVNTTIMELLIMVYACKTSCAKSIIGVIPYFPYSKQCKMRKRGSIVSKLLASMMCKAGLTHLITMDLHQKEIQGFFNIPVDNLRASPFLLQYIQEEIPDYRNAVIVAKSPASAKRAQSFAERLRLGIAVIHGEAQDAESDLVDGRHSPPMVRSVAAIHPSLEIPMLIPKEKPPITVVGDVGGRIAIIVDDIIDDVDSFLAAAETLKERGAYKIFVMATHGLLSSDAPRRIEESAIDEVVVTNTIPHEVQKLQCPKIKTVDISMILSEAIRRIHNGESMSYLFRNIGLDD
# UniProt Q6EEV4, sequence (Q6EEV4 whole entry, looked up): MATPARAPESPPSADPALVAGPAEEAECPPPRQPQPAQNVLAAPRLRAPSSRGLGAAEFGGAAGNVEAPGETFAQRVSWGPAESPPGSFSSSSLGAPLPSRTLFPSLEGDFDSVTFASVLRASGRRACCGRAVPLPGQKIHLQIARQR
# UniProt Q15126, sequence (Q15126 whole entry, looked up): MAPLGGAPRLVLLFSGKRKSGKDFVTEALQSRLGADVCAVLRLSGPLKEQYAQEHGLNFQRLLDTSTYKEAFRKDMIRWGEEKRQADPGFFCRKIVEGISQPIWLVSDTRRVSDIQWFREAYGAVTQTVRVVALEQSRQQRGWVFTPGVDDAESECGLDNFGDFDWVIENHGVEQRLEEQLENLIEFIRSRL
# UniProt P62191, sequence (P62191 whole entry, looked up): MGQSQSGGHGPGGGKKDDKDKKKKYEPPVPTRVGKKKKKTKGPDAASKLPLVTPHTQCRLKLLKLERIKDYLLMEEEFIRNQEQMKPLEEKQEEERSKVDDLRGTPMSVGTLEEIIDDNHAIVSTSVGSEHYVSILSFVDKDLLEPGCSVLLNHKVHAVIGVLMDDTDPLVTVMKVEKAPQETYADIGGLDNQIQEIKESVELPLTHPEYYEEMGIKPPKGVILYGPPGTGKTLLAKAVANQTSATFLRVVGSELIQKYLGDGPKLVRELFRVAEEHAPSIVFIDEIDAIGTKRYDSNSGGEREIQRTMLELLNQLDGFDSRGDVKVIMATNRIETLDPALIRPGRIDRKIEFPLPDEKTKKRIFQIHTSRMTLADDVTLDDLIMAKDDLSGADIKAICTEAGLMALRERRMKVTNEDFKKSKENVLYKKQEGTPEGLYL
# UniProt Q02156, sequence (Q02156 whole entry, looked up): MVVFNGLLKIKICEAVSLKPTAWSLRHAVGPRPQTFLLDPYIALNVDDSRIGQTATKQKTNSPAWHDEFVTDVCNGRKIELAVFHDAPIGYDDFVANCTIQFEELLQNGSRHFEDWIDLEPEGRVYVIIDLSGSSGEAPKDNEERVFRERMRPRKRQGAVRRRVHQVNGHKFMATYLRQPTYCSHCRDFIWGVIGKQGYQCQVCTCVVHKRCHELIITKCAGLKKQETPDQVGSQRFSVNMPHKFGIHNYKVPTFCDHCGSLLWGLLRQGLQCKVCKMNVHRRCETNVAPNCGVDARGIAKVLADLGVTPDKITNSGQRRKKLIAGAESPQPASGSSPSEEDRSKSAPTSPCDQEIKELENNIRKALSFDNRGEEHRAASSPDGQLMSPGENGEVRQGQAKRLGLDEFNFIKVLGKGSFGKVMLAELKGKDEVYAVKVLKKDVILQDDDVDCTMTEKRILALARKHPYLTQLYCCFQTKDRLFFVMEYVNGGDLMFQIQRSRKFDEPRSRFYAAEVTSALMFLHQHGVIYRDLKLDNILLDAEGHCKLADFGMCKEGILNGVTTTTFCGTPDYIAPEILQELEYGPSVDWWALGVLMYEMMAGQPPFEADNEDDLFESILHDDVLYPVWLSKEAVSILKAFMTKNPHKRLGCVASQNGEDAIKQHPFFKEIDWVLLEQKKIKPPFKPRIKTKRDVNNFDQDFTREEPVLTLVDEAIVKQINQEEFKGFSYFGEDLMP
Target,log2 fold change [1],log2 fold change [2],log2 fold change [3],log2 fold change [4],log2 fold change [5],log2 fold change [6],log2 fold change [7],log2 fold change [8],log2 fold change [9],log2 fold change [10]
PPP2R5A (UniProt Q15172),0.011,0.098,0.009,-0.022,0.018,0.055,0.078,0.017,0,-0.015
PYGB (UniProt P11216),-0.047,-0.022,-0.003,0.087,0.11,0.008,-0.011,0.039,0.009,-0.028
PKN1 isoform 2 (UniProt Q16512),0.018,0.088,0.064,0.055,0.059,0,0.011,0,-0.061,-0.326 (active)
PRPF40A (UniProt O75400),0.082,0.083,-0.087,0.012,0.032,0.007,-0.037,-0.135,-0.129,-0.124
PHKA1 (UniProt P46020),-0.028,-0.101,-0.051,0.003,0.057,0.024,0.152,-0.095,-0.105,-0.026
PPP1R12A (UniProt O14974),0.004,0.044,0.023,0.023,-0.188,0,0.035,-0.067,-0.074,-0.485 (active)
PTTG1IP (UniProt P53801),-0.011,-0.06,-0.039,-0.001,0.026,0.033,,-0.082,0.037,0.01
PSMC1 (UniProt P62191),-0.093,-0.063,-0.034,0.037,-0.027,-0.028,-0.017,0.029,0.012,-0.004
PTGFRN (UniProt Q9P2B2),0.019,-0.006,0.021,0,-0.034,0.01,0.015,-0.053,-0.027,0.11
PRPSAP2 (UniProt O60256),0.053,0.033,-0.017,-0.028,-0.06,0.017,-0.006,0.029,-0.02,0.009
PRKCE (UniProt Q02156),-0.076,0.107,0.111,0.057,0.06,0.057,,0.004,-0.019,-0.095
PDE12 (UniProt Q6L8Q7),-0.023,0.018,0.052,0.027,0.001,-0.008,-0.015,0.054,-0.04,0.026
POLR1A (UniProt O95602),-0.055,-0.236,0.031,0.058,0.04,0.005,0.079,-0.096,0,0.125
PYGL (UniProt P06737),-0.012,-0.008,0.001,0.037,0.047,-0.007,-0.02,0.008,-0.004,0.08
PELO (UniProt Q9BRX2),0.153,0.017,-0.108,0.074,0.105,-0.104,0.079,0.021,-0.097,-0.058
PMVK (UniProt Q15126),0.001,-0.518,0.006,0.042,0.052,-0.045,,-0.115,-0.006,0.15
PSMB6 (UniProt P28072),-0.067,-0.079,-0.024,-0.001,-0.068,-0.006,-0.046,-0.012,0.011,0.042
PRKD2 isoform 3 (UniProt Q9BZL6),0.04,0.214,0.022,0.055,0.003,0.004,-0.126,-0.347,-0.04,-0.075
POMP (UniProt Q9Y244),0.003,-0.018,0.373 (active),0.015,-0.073,0.086,-0.018,0.003,0.061,-0.034
POLR2M (UniProt Q6EEV4),-0.044,0.096,0.242,0.223,-0.006,-0.001,,-0.048,-0.041,0.024
PPIL1 (UniProt Q9Y3C6),0.019,-0.009,-0.027,-0.012,0.024,0.061,-0.013,-0.025,-0.007,-0.027
PRKCB isoform 2 (UniProt P05771),0.038,0.031,0.038,0,0.086,0.004,0.021,0.037,0,-0.067
PARP16 isoform 3 (UniProt Q8N5Y8),0.025,0.049,-0.055,-0.018,-0.029,0.102,,-0.013,-0.026,0.067
PPT1 (UniProt P50897),0.01,-0.011,0.018,-0.003,0.04,0.007,0.01,0.024,0.036,-0.009
PBX2 (UniProt P40425),0.111,0.076,0.055,0.007,0.009,-0.039,0.091,-0.098,-0.036,-0.269
